Bioassay records: PubChem, several laboratories
Rows were chosen to be rich in hits. Some 4.1% of all compounds tested hit in one or more screens of this group.
MEKK2wt PB1 HTS – modulators of MEK5 binding to wildtype MEKK2, primary screen, biochemical, multiplex bead flow cytometry, Alexa488-MEK5 | Alexa488-MEK5 binding to MEKK2 WT; actives lie on both sides | binding response (% of control), % at 10 µM | 290,000 tested, 1.1% active; in the data active = binding response below about 67% or above about 130%
SUMO Mot1 rescue – yeast Mot1-301 growth rescue at high temperature, primary screen, SUMOylation pathway inhibitor project, S. cerevisiae, ATP luminescence, 38.5C. S. cerevisiae Mot1-301 growth rescue; percent above DMSO median, 100 means doubled. growth rescue, % at 18.8 µM. 320,000 tested, 1% active. AID 2716, 2010;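 active = every valid replicate shows activation above 250% relative to neutral control wells; inactive = the rest, any valid replicate at or below 250%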;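 also: OY570 slx delta 5 strain wells were the positive control but not used for scaling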
MEKK3 PB1 HTS – modulators of MEKK3-MEK5 PB1 binding, primary screen, biochemical, wildtype MEKK3, multiplex bead flow cytometry, Alexa488-MEK5; bead-based flow cytometry, Alexa488-MEK5 binding to MEKK3; actives lie on both sides; 0 = blocked by unlabeled MEK5, 100 = vehicle; binding response (% of control), % at 10 µM; Mitogen-activated protein kinase kinase kinase 3 (Homo sapiens), Q99759; 290,000 tested, 1.4% active; AID 1529, 2009;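 active = binding response more than 3 SD above or below the average of its plate-row segment, actives on both sides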;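 also: Alexa488 bead fluorescence after subtracting the streptavidin-only scavenger bead signal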
CHT PAM – CHT positive allosteric modulators, primary screen, cell-based, membrane potential dye, choline EC20. High affinity choline transporter 1 (Homo sapiens), Q9GZV3. 310,000 tested, 0.49% active. AID 488977, 2010. CHT-expressing cells; active compounds read high; LV-AA mutant CHT in HEK293 cells. B-score at 10 µM;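 active = initial fluorescence not abnormally high and integrated response B-score, plate-corrected, over 3 SD above library mean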
Target sequence (Q9GZV3 whole entry, looked up): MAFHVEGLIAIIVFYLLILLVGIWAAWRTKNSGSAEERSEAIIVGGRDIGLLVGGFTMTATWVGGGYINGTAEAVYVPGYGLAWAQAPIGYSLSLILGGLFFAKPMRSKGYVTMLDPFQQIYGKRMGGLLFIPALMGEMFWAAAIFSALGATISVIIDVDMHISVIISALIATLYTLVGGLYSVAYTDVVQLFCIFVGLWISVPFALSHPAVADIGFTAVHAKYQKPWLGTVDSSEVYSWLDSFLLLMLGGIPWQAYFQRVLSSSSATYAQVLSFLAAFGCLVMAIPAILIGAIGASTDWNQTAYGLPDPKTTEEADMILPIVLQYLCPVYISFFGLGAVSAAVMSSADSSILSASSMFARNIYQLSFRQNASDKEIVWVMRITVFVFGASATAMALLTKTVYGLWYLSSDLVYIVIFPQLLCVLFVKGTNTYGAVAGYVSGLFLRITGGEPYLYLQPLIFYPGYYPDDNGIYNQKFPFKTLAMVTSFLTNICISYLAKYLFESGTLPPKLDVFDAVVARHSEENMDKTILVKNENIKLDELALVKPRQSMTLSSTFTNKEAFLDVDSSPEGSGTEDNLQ
CHT inh – inhibitors of human choline transporter CHT | High affinity choline transporter 1 (Homo sapiens), Q9GZV3 | CHT-expressing cells, membrane potential dye, choline response; active compounds read low | B-score at 10 µM | 310,000 tested, 0.86% active;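 active = B-score over 3 SD under the library average, and starting fluorescence ratio not unusually high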;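 also: choline stimulus applied at its EC90 after an EC20 pre-addition; B-score computed on integrated fluorescence ratio after choline addition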
MEKK2 mut-MEK5 – MEK5 binding signal on mutant MEKK2 PB1, primary screen, biochemical, multiplex bead flow cytometry, Alexa488-MEK5; Alexa488-MEK5 binding to MEKK2 mutant; percent response, % at 10 µM; 290,000 tested, 0.35% active; AID 1530, 2009; in the data active = percent response above about 24%, passing the limit was not always enough
MEKK2wt confirm – modulators of MEK5 binding to wildtype MEKK2, confirmation, biochemical, single concentration, multiplex bead flow cytometry | 5,900 tested, 2.4% active | AID 1892, 2009 | Alexa488-MEK5 binding to MEKK2 WT; actives lie on both sides | shares compounds with MEKK3 PB1 HTS | binding response (% of control), % at 10 µM; in the data active = binding response below about 16% or above about 210%; inactive = in between
MEKK2mut-MEK5 – mutant MEKK2 PB1-MEK5 binding signal retest – biochemical, single concentration, multiplex bead flow cytometry, confirmation | AID 1893, 2009 | shares compounds with MEKK3 PB1 HTS | Alexa488-MEK5 binding to MEKK2 mutant | 5,900 tested, 2% active | percent response, % at 10 µM; in the data active = percent response mostly above about 71%, no sharp cut-off; inactive = mostly below about 38%;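 also: higher means compound restores mutant binding toward wildtype level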
MEKK3 confirm – MEKK3 wild-type PB1 binding to MEK5, inhibitors, confirmation, biochemical, bead multiplex flow cytometry, single concentration, wildtype. 5,900 tested, 1.8% active. Alexa488-MEK5 binding to MEKK3; active compounds read low. binding response (% of control), % at 10 µM. shares compounds with MEKK3 PB1 HTS;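 active = binding response below 72% of control, or above a set upper limit, though filed actives all read lower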;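 also: 100% = DMSO only wells and 0% = binding blocked by excess unlabeled MEK5; lower values mean stronger disruption of MEK5 binding to MEKK3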
The depositor's hits bear a star; i = inactive; x = no result given; [ ] = another dose, or the depositor's remark.

SMILES | MEKK2wt PB1 HTS | SUMO Mot1 rescue | MEKK3 PB1 HTS | CHT PAM | CHT inh | MEKK2 mut-MEK5 | MEKK2wt confirm | MEKK2mut-MEK5 | MEKK3 confirm
CN(C)C(CNS(=O)(=O)c1ccc(Cl)cc1F)c1ccco1 (centres undefined) | x | 19 | x | x | x | x | x | x | x
COc1cc(/C=N/OCC(=O)Nc2ccc(OC(F)F)cc2)ccc1OCc1ccccc1 | 108 | -6 | 135* | i | i | -1 | 99 | -7 | 101
COc1ccccc1C(=O)NCCC(=O)Nc1ncccc1O | 101 | -8 | 101 | i | i | 2 | x | x | x
O=C(NCCCN1CCCC1)c1cc(Sc2ccc(F)cc2)nc2ccccc12 | 122 | -18 | 133* | i | i | 1 | 125 | 13 | 104
CC(=O)Nc1ccc(S(=O)(=O)NCc2ccc3[nH]c(C)cc3c2)cc1 | 72*[inhibitor] | -10 | 80*[inhibitor] | i | i | -9 | 83 | 2 | 94
CCOC(=O)c1cnc2cc(C)nn2c1C | 87 | -7 | 74*[inhibitor] | i | i | -10 | 102 | 10 | 101
O=C(COC(=O)c1ccccc1)Nc1ccccc1Br | 54*[inhibitor] | -8 | 46*[inhibitor] | i | i | -16 | 41 | -29 | 85
O=C(NNc1nc(-c2ccccc2)cs1)c1cccs1 | 76 | -1 | 69*[inhibitor] | i | i | -35 | 100 | 0 | 104
CCN(C(=O)CN1CCCCC1)C1(C)C(=O)c2ccccc2C1=O | 109 | 10 | 140* | i | i | 1 | 101 | 1 | 100
COc1cc2c(cc1NC(=O)CCC(=O)O)oc1ccccc12 | 106 | -16 | 101 | i | i | 0 | x | x | x
O=C(c1ccc(S(=O)(=O)N2CCOCC2)cc1)N1CCc2ccccc2C1 | 108 | x | 108 | i | i | 8 | x | x | x
COc1ccc(-c2cc(C#N)nc(N3CCNCC3)n2)cc1 | 215* | -12 | 84 | i | i | 57* | 223* | 71* | 95
CN(C)NC1=CC(=[N+]2CCCC2)CC(C)(C)C1 | 85 | 21 | 85 | i | i | -15 | x | x | x
CCOC(=O)C1=C(CC)OC(N)=C(C#N)C1c1ccc(OC)c(C)c1OC (centres undefined) | 2.0*[inhibitor] | -22 | 2.0*[inhibitor] | i | i | -13 | 95 | -2 | 99
O=C(Oc1coc(CSc2nnc(NC(=O)C3CC3)s2)cc1=O)c1c(F)cccc1F | 84 | -6 | 64*[inhibitor] | i | i | -1 | 102 | 5 | 107
CCN(CC(=O)Nc1c(F)cccc1F)C(=O)CCN1C(=O)C2CC=CCC2C1=O (centres undefined) | x | 903 | x | i | i | x | x | x | x
Cc1cc(C)c(C#N)c(N2CCN(c3ccccc3)CC2)n1 | 103 | -5 | 105 | i | i | 1 | x | x | x
CCOCCCNCc1ccc(OCc2ccccc2Cl)cc1 | 99 | 122 | 95 | i | i | -1 | x | x | x
CCOCc1nnc(NC(=O)c2c(OC)cccc2OC)s1 | 137* | -8 | 115 | i | i | 15 | 100 | -2 | 103
Cc1ccc(C)c(S(=O)(=O)Nc2ccc(C(=O)N3CCCCC3)cc2)c1 | 102 | 1 | 101 | i | i | 4 | x | x | x
